PLAP activator: human PLAP activation | activation fold at 20 µM | purified PLAP enzyme, luminescent substrate read-out; active compounds read high | AID 696 | 96,000 tested, 1.2% active | P05187; in the data active = activation fold above about 2
Target sequence (P05187 whole entry, looked up): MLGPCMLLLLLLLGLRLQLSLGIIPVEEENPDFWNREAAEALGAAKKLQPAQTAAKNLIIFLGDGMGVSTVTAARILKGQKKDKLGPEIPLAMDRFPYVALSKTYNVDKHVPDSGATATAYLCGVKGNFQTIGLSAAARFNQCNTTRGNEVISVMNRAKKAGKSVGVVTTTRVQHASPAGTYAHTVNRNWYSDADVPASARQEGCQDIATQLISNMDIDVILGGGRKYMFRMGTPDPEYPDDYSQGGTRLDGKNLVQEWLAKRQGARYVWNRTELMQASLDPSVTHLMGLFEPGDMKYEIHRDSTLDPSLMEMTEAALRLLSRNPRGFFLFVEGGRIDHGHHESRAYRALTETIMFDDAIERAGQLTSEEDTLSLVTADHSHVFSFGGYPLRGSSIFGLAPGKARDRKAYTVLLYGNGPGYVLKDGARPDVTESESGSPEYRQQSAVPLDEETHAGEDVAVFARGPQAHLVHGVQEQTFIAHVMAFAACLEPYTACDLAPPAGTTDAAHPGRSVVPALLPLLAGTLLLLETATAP
CYP2C9 activ: increases human cytochrome P450 2C9 activity; P11712; recombinant CYP2C9, luciferin-H conversion, luminescence; active compounds read high; factor 1 = untreated enzyme, 0 = blocked; activation factor at 5 µM; 96,000 tested, 1.4% active;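 active = activation factor of 2 or more for CYP2C9 at a 5 µM dose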;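 note: 0 = sulfaphenazole-blocked wells and 1 = vehicle-only wells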
CYP2C19 act: cytochrome P450 2C19 (human) activation; P33261; recombinant CYP2C19, luciferin-H EGE luminescence; active compounds read high; 0 = fully inhibited enzyme, 1 = untreated enzyme; activation factor at 5 µM; 96,000 tested, under 10 active; AID 1025;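 active = activation factor of at least 2 at 5 µM in the primary screen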;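 note: 0 = wells with 2.5 mM tranylcypromine and 1 = vehicle-only wells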
CYP2C9 inh: human CYP2C9 inhibition | P11712 | CYP2C9 Supersomes, luciferin-H conversion, luminescence | inhibition, % at 5 µM | 96,000 tested, 20% active;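 active = blocking of liver enzyme CYP2C9 beyond about 50% at 5 µM, limit read from the data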
CYP2C19 inh: human CYP2C19 inhibition | 96,000 tested, 21% active | P33261 | inhibition, % at 5 µM | CYP2C19 Supersomes, luciferin-H EGE luminescence, 30 min | AID 778;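 active = CYP2C19 inhibition above a set limit at 5 µM in the primary screen, cut at about 50% in these data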;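 note: plate controls were negative control wells for no effect and 2.5 mM tranylcypromine positive control for full effect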
Numbers without * were called inactive. This is a sample that favours compounds with a hit; in the whole collection about 31% have one here.

SMILES | PLAP activator | CYP2C9 activ | CYP2C19 act | CYP2C9 inh | CYP2C19 inh
CC(=O)Nc1ccc(N2C(=O)CSC2c2ccc(F)cc2)cc1 (stereo not given) | 1 | 1 | 1.2 | -4 | -17
CCOC(=O)c1c(NC(=O)CNCCO)sc(C)c1C | 1.9 | 0.3 | 0.7 | 65* | 33
Cc1ccccc1Cn1c2ccccc2c2cn[nH]c(=O)c21 | 1 | 0.8 | 0.8 | 17 | 24
COc1ccc(CCNC(=O)COc2ccc(S(=O)(=O)NC3CCCCC3)cc2Cl)cc1 | 1.5 | 0.1 | 0.4 | 85* | 64*
CC(OC(=O)C1=COCCO1)C(=O)Nc1ccc(Oc2ccccc2)cc1 (stereo not given) | 1.1 | 0.8 | 0.7 | 19 | 32
O=C(CN(Cc1ccccc1Cl)C(=O)Cn1nnc(-c2cccs2)n1)NCC1CCCO1 (stereo not given) | 1.7 | 0.6 | 0.7 | 40 | 27
COc1ccc(NS(=O)(=O)c2cc(C)ccc2C)cc1 | 1 | 0.3 | 0.2 | 72* | 82*
CCOC(=O)c1cccc(NC(=O)CSc2nc3cccnc3n2C)c1 | 0.7 | 0.5 | 0.4 | 49 | 58*
CCSc1nnc(NC(=O)C2CC=CCC2C(=O)O)s1 (stereo not given) | 1 | 0.2 | 1 | 79* | 0
CCOC(=O)c1c(N)c(C#N)c2n1CCCCC2 | 0.8 | 0.7 | 0.1 | 34 | 95*
Cc1ccc(C(=O)NC(=S)NCC2CCCO2)cc1 (stereo not given) | 0.9 | 0.6 | 0.3 | 37 | 68*
Cc1cccnc1NC1OC(=O)c2ccccc21 (stereo not given) | 0.9 | 1 | 1.1 | -3 | -15
Cc1cccc2cc(C#N)c(SCC(=O)NNC(=O)Cc3ccccc3)nc12 | 1 | 1.3 | 0.8 | -31 | 24
O=S(=O)(NCc1ccc2c(c1)OCO2)c1cnc[nH]1 | 1.5 | 0.1 | 0.3 | 92* | 70*
CCN(CC)S(=O)(=O)c1cccc(C(=O)N2CCCCC2)c1 | 0.9 | 1.1 | 1 | -14 | -1
O=C(CSc1nnnn1-c1ccc(F)cc1)NC1CCCCC1 | 0.9 | 1 | 0.7 | -4 | 30
CCOC(=O)C1=C(CSc2nc(-c3ccccc3)ccc2C#N)OC(N)=C(C#N)C1c1cccnc1 (stereo not given) | 1.3 | 0.1 | 0.1 | 94* | 92*
Cc1cc(=O)n2[nH]c(=O)c(N=Nc3ccccc3)c2[nH]1 | 1.5 | 1.1 | 1 | -10 | -3
Cc1ccc2[nH]c3c(=O)n(CCc4cnc[nH]4)cnc3c2c1 | 1.4 | 0 | 0 | 97* | 99*
Clc1ccc(CSc2nccn2Cc2ccccc2)cc1 | 1.1 | 1.1 | 0.1 | -9 | 93*
Cc1c(C(=O)O)c(=S)sn1CCOc1ccccc1 | 1 | 1 | 1 | 0 | 1
CCCC(C(=O)Nc1nccs1)c1ccccc1 (stereo not given) | 1 | 0.5 | 0.5 | 48 | 54*
COc1ccc(NC(=O)CSc2nnc(Cc3cccn3C)n2-c2ccc(F)cc2)cc1OC | 1.6 | 0.9 | 1.1 | 8 | -10
Cc1nc(-c2cccc(S(=O)(=O)N3CCCC(C)C3)c2)cs1 (stereo not given) | 1.1 | 0.7 | 0.9 | 28 | 14
CC(C)c1nc(SCc2ccccn2)c2c(=O)n(C)c(=O)n(C)c2n1 | 1.2 | 0.7 | 1 | 28 | 1
SMILES | PLAP activator | CYP2C9 activ | CYP2C19 act | CYP2C9 inh | CYP2C19 inh
N#CC1=C(N)N=C(SCc2cccc3ccccc23)C(C(N)=O)C12CCCCC2 (stereo not given) | 1.3 | 0.3 | 0.3 | 74* | 72*
CCCc1nccn1S(=O)(=O)c1cc(OC)ccc1OC | 1.5 | 0.4 | 0.1 | 56* | 90*
O=C(NC1CCCCC1)C(c1ccc2ncccc2c1)N(Cc1ccc(F)cc1)C(=O)c1ccc2c(c1)OCCO2 (stereo not given) | 1.2 | 0.8 | 0.6 | 22 | 42
CCOC(=O)c1c(NC(=O)CSc2ncn[nH]2)sc(C)c1C | 2* | 0.1 | 0.3 | 85* | 73*
Cc1oc2c(c1C(=O)c1ccccc1)C(=O)C(=O)c1ccccc1-2 | 0.9 | 0.1 | 0.1 | 90* | 92*
O=C(CCC(=O)OCc1ccc(C(=O)Oc2ccccc2)cc1)Nc1cccc2ccccc12 | 0.9 | 0.5 | 0.9 | 46 | 5
Cc1ccc(-c2nnn(CC(=O)Nc3ccccc3N3CCOCC3)n2)cc1 | 0.9 | 0.2 | 0.7 | 79* | 26
CCc1nnc(NC(=O)C2CCN(c3nc(C)cc(C)n3)CC2)s1 | 1 | 0.8 | 1 | 24 | -3
CCc1nccn1S(=O)(=O)c1ccc(OC)c(OC)c1 | 1 | 1.2 | 0.2 | -19 | 76*

Compound activity (PubChem BioAssay)
